Screening results (PubChem BioAssay)
DRD3 agonist – agonists of human D3 dopamine receptor. AID 652048. max activation, %. D3R DiscoveRx beta-arrestin cells, luminescence, 90 min. P35462. 410,000 compounds, 0.58% hits; in the data active = max activation above about 30%; also: 0% is about no effect
Target sequence (P35462 whole entry, looked up): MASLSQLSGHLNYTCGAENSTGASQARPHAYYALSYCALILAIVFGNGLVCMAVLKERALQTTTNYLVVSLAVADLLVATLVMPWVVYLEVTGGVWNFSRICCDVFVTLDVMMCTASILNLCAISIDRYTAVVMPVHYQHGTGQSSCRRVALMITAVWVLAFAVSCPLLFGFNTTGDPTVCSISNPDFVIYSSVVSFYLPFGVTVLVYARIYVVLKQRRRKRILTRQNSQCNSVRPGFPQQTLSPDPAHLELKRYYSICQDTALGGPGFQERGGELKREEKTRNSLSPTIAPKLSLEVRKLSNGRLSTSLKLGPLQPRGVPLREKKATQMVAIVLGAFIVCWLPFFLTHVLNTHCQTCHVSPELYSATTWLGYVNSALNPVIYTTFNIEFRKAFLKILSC
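Agonist-mode cell screen: cells plated at 1500/well and incubated overnight at 37 °C, then exposed to library compounds for 90 min at 37 °C. Detection reagent was added for 30–60 min at room temperature, and luminescence was read.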
TDP1 cell CPT – growth inhibition of DT40 Tdp1-/-;hTDP1 cells with camptothecin (screen for TDP1 inhibitors) | Potency, µM (series often up to 46.2 µM), for the others: at the highest dose activity change, negative = growth inhibition, hits mostly inhibitors | 420,000 compounds, 12% hits | chicken DT40 Tdp1-/-;hTDP1 cells + 20 nM CPT, ATP luminescence, 48 h; also: potency is read from the fitted curve at half-maximal effect; % is scaled to controls: 0 for no effect and ±100 for the full control effect; nearly all actives have a fitted effect of over 55% in size
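Chicken DT40 Tdp1-/- cells complemented with human TDP1, 400 cells/well, exposed to compounds plus 20 nM camptothecin for at least 48 h at 37 C; viability read as ATP content by CellTiter-Glo luminescence.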
DRD3 antagonist – D3 dopamine receptor (human) antagonism. P35462. D3R cells, DiscoveRx beta-arrestin luminescence, antagonist mode; active compounds read low. max response, negative = inhibition, %. 360,000 compounds, 2.5% hits. AID 652054; in the data active = max response below about -50%; inconclusive = no clear call, values can overlap the other calls; also: % is scaled to controls: 0 for no effect and ±100 for the full control effect
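Cells plated overnight at 1500 cells/well, then exposed to library compounds with dopamine controls for 90 minutes at 37 degrees C. DiscoveRx reagent added for 30–60 minutes at room temperature; luminescence read, quantitative HTS format.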
IL-1B inflam inh – blocks inflammasome-driven IL-1 beta release; activity change, % at 57.5 µM; AID 743279; THP-1 LPS/ATP IL-1B secretion, AlphaLISA, 16 h; active compounds read low; 360,000 compounds, 4.7% hits; in the data active = activity change below about -50%; inconclusive = mostly about -30% to -49%; also: % is scaled to controls: 0 for no effect and ±100 for the full control effect
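Secreted IL-1B measured by AlphaLISA bead assay after 16 h compound exposure of THP-1 cells; compounds (final up to 57.5 uM) added 1 h before LPS (250 ng/mL) and ATP (1.25 mM) stimulation; lower signal means less secretion.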
ClpP mod – qHTS Assay for Activators of ClpP; 340,000 compounds, 1.9% hits; purified B. subtilis ClpP, FRET peptide cleavage, 20 min; ATP-dependent Clp protease proteolytic subunit (Bacillus subtilis (strain 168)), P80244; AID 651965, 2013; Potency, µM (highest dose often 57.5 µM), for inactives: at the top dose activity change, negative = active; active = well fitted falling curve with a large enough effect; inconclusive = small, poorly fitted or top-dose-only effect; inactive = no such curve, though single readings can be large or run the other way; also: potency is read from the fitted curve at half-maximal effect; the source files actives as falling curves though it sought activators and does not explain the sign; nearly all actives have a fitted effect of over 65% in size
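FRET quenching reversal measured ClpP activation: 10 microg/mL B. subtilis ClpP at pH 8 with the FRET-FV decapeptide, read at 430 nm after 320 nm excitation. The 20-min minus 0-min signal was scaled between DMSO/no-enzyme wells and ADEP (5.8 microM final).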
DT40 TDP1 no CPT – qHTS for Inhibitors of human tyrosyl-DNA phosphodiesterase 1 (TDP1): qHTS in cells in absence of CPT. 420,000 compounds, 15% hits. Potency, µM (top dose mostly 46.2 µM), inactives show top-dose activity change, negative = growth inhibition, actives largely listed as inhibitors. DT40 Tdp1-/- hTDP1 cells, no CPT, ATP luminescence, 48 h; also: potency is read from the fitted curve at half-maximal effect; % is scaled to controls: 0 for no effect and ±100 for the full control effect; nearly all actives have a fitted effect of over 55% in size
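A cellular qHTS used chicken DT40 cells lacking endogenous Tdp1 but carrying stably transfected human TDP1. Compounds were applied without camptothecin, and cell growth kinetics were judged by ATP-dependent luminescence after ≥48 hr.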
Numbers without * were called inactive. In the library only some 21% were active in any assay of this set; here they are far more common. Unless noted, calls follow the shape of the dose curve; as a rule, active = well fitted inhibition curve with a large enough effect; inconclusive = small, poorly fitted or top-dose-only effect; inactive = flat fitted curve, though single readings scatter.

Results for COCCNC(=O)C(C(=O)c1ccc(F)cc1)n1cc(C)ccc1=O (configuration not stated) ?
DRD3 agonist: 1; TDP1 cell CPT: 7%; DRD3 antagonist: 6; IL-1B inflam inh: 3; ClpP mod: -1%; DT40 TDP1 no CPT: -3%

Results for Cc1ccccc1N(C)S(=O)(=O)c1nnc(NC(=O)c2ccco2)s1 ?
DRD3 agonist: -2; TDP1 cell CPT: inconclusive; DRD3 antagonist: -2; IL-1B inflam inh: -10; ClpP mod: -7%; DT40 TDP1 no CPT: inconclusive

Results for O=C(O)CC1(CC(=O)N2CCC(C(=O)O)CC2)CCCC1 ?
DRD3 agonist: 1; TDP1 cell CPT: 45%; DRD3 antagonist: 4; IL-1B inflam inh: 9; DT40 TDP1 no CPT: 10%

Results for Cc1ccc(CNc2ccc(-c3nc(-c4ccncc4)no3)cc2[N+](=O)[O-])cc1 ?
DRD3 agonist: -19; TDP1 cell CPT: -11%; ClpP mod: -2%; DT40 TDP1 no CPT: -7%

How did CNC(=S)NNC(=O)Cc1ccc(OC)cc1 do in these assays?
DRD3 agonist: 5; TDP1 cell CPT: 15%; DRD3 antagonist: -6; IL-1B inflam inh: 2; ClpP mod: 28µM*; DT40 TDP1 no CPT: -5%

How did CCc1cccc(C)c1NC(=O)CN(C)Cc1ccc(Br)cc1 do in these assays?
DRD3 agonist: 3; TDP1 cell CPT: 21µM*; DRD3 antagonist: -5; IL-1B inflam inh: -57*; ClpP mod: 0%; DT40 TDP1 no CPT: inconclusive

How did COc1cc(/C=N/Nc2nc(Nc3ccccc3)nc(-n3nc(C)cc3C)n2)cc(OC)c1OC do in these assays?
DRD3 agonist: 17; TDP1 cell CPT: 23µM*; DRD3 antagonist: 1; IL-1B inflam inh: -64*; DT40 TDP1 no CPT: 18µM*

Results for COc1ccc(-n2c(SCC(=O)Nc3cc(C(=O)O)ccc3C)nc3ccccc3c2=O)cc1Cl ?
DRD3 agonist: 5; TDP1 cell CPT: inconclusive; DRD3 antagonist: 1; IL-1B inflam inh: -7; ClpP mod: -6%; DT40 TDP1 no CPT: inconclusive

Results for CN(Cc1ccc(-n2cccn2)cc1)C(=O)c1cnn2c1NC(c1ccco1)CC2C(F)(F)F (configuration not stated) ?
DRD3 agonist: 3; TDP1 cell CPT: 23µM*; DRD3 antagonist: 5; IL-1B inflam inh: -54*; ClpP mod: 0%; DT40 TDP1 no CPT: 16µM*

What do the screens show for `COc1ccc(C(=O)c2cn(Cc3ccccc3OC)c3cc4c(cc3c2=O)OCO4)cc1`?
DRD3 agonist: 2; TDP1 cell CPT: inconclusive; ClpP mod: 0%; DT40 TDP1 no CPT: inconclusive

Results for CC1(C(=O)NCc2ccco2)CCN1C(=O)C1(c2ccccc2)CC1 (configuration not stated) ?
DRD3 agonist: -9; TDP1 cell CPT: 4.6µM*; DRD3 antagonist: -6; IL-1B inflam inh: -107*; ClpP mod: -1%; DT40 TDP1 no CPT: 5.2µM*

Results for COc1cc(C(=O)NCC(c2cccnc2)N2CCN(C)CC2)cc(OC)c1OC (configuration not stated) ?
DRD3 agonist: -8; TDP1 cell CPT: -12%; DRD3 antagonist: -4; IL-1B inflam inh: 10; ClpP mod: -1%; DT40 TDP1 no CPT: -4%

What do the screens show for `CCN(C[C@H]1N[C@@](Cc2ccccc2)(C(=O)OC)[C@H]2C(=O)N(Cc3ccccc3)C(=O)[C@@H]12)S(=O)(=O)c1ccc(C(C)(C)C)cc1`?
DRD3 agonist: 11; TDP1 cell CPT: inconclusive; DRD3 antagonist: 0; IL-1B inflam inh: 0; ClpP mod: -2%; DT40 TDP1 no CPT: 16µM*

What do the screens show for `O=C(Nc1ccccn1)c1ccc(S(=O)(=O)N2CCCCC2)cc1`?
DRD3 agonist: 3; TDP1 cell CPT: inconclusive; DRD3 antagonist: 17; IL-1B inflam inh: -2; ClpP mod: 1%; DT40 TDP1 no CPT: inconclusive
